# The list is not random: actives were taken first. Their share in the collection is about 0.55%.
# IMPase Li cell: IMPase inhibition in cells with lithium potentiation | CHO-M1 cells, IP1 TR-FRET (IP-One), carbachol + lithium | Potency, µM (top dose mostly 59.4 µM), inactives show at the top dose activity, negative = IMPase inhibition, actives largely listed as inhibitors | hit rate 0.35% among 210,000 | AID 1457;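 note: IP1 builds up when IMPase is blocked and the TR-FRET signal falls; potency is the fitted concentration of half-maximal effect; plate controls were basal vehicle for no effect and high inhibitor control for full effect; nearly all actives have a fitted effect of over 50% in size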
#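 Concentration–response in CHO-M1 cells, lithium-potentiated; 30 min at 37C. IP1 detected by competitive TR-FRET after 10 min lysis at RT. Hill-fitted AC50.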
# TRPV1 potentiator: enhances activation of the human vanilloid receptor TRPV1 | Q8NER1 | TRPV1-expressing cells, Fluo-8 calcium influx, capsaicin EC20 potentiation | potentiation, % at 8.33 µM | hit rate 0.02% among 320,000 | AID 540277; in the data active = potentiation above about 80%; inconclusive = between about 30% and that limit; note: 0% is about no effect
#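 Fluo-8 calcium influx in TRPV1-expressing cells, kinetic read (ex 480/em 520 nm). Compound added and read 3 min for agonist activity, followed by capsaicin at EC20 final and 2 min further read for enhancement.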
# TRPV1 agonist: activates the human vanilloid receptor TRPV1. Q8NER1. TRPV1-expressing cells, Fluo-8 calcium influx, agonist mode. activation, % at 8.33 µM. hit rate 0.19% among 320,000; in the data active = activation above about 80%; inconclusive = between about 30% and that limit; note: 0% is about no effect
#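 Fluo-8 calcium influx in TRPV1-expressing cells, kinetic read (ex 480/em 520 nm). Compound added and read 3 min for agonist activity, followed by capsaicin at EC20 final and 2 min further read for enhancement.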
# AT treatment: potential ataxia-telangiectasia treatments restoring KAP-1 phosphorylation | AID 485349 | hit rate 0.19% among 320,000 | F2112 A-T fibroblasts, KAP-1 phosphorylation AlphaLISA; neocarzinostatin DNA damage 30 min before lysis | Potency, µM (titrated, usually from 57.5 µM), for the others: top-dose activation, hits mostly activators; note: potency is the fitted concentration of half-maximal effect; % of control where 0% means no effect; nearly all actives have a fitted effect of over 45% in size
#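 ATM-like activity read as KAP-1 phosphorylation via AlphaLISA donor/acceptor antibody pairs after lysis and 6 hr at 25C. Cells were ATM-null patient fibroblasts (F2112, hTERT), dosed 60 min, then exposed to the DSB inducer NCS for 30 min.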
# * = called active by the depositor; ? = inconclusive; / = no result shown; [ ] = remark or other dose. Unless noted, calls come from the whole dose curve; as a rule, active = well fitted curve in the direction sought with a large enough effect; inconclusive = small, poorly fitted or top-dose-only effect, or another doubt; inactive = no such curve, though single readings can be large; an effect the other way counts as inactive or inconclusive.
SMILES,IMPase Li cell,TRPV1 potentiator,TRPV1 agonist,AT treatment
CCCn1c2c(c(=N)c3c1CCC3)CCCC2,5%,3,-1,2%
COC(=O)CSc1nc(-c2cccs2)ccc1C#N,25µM*,-3,1,13%
Cc1nc2ccccc2cc1OCc1ccc(Cl)cc1,6%,-15,83*,18%
Cc1cc(C)c2nc(N3CCN(C)CC3)c(C#N)cc2c1,28µM*,-1,-1,5%
CCc1cc(C(C)=O)c(O)cc1OCCCCCC(C)(C)c1nn[nH]n1,4%,/,/,/
C=CCC(C)(NCc1ccccc1)c1ccc(C)cc1 (centres undefined),9%,-3,-3,40µM*
Cn1c(SCC(=O)N2CCCC2)nc2ccccc21,-3%,1,1,-12%
COc1ccc2c(c1)cc(C(=O)N[C@H](C(=O)N1CCC(C(=O)O)CC1)C(C)C)n2C,/,-1,-1,7.1µM*
COc1cccc(Cn2c(=O)c(-c3cccs3)nc3cnc(Nc4ccccc4)nc32)c1,-18%,/,/,/
COc1ccc2c3c([nH]c2c1)[C@H]1C[C@@H]2[C@@H](C[C@@H](O)[C@H](OC)[C@H]2C(=O)O)CN1CC3,3%,/,/,/
CCC[n+]1c2ccccc2cc2ccccc21,/,-11,8,40µM*
COc1ccccc1OCC(=O)Nc1oc(-c2ccccc2)c(-c2ccccc2)c1C#N,39%[38.3 µM],18,7,-7%
CC(=O)NCc1cc(Cl)c2cccnc2c1O,/,/,/,-14%
Cc1nc(NCc2ccccc2)c2nc(-c3ccccc3)n(CCN3CCCCC3)c2n1,10%,/,/,/
C[C@@]12CC[C@@H]3[C@H](CCC4=CC(=O)CC[C@]43C)[C@@H]1CC[C@@H]2C(=O)COS(=O)(=O)c1ccc(Br)cc1,-16%,/,/,/
O=C(NC(=O)c1c(F)cccc1F)Nc1ccccc1SC(F)F,/,8,11,10µM*
CC(=O)Nc1ccc(C2=NN(c3ccccc3)C(c3cccs3)C2)cc1 (centres undefined),?,1,18,25µM*
Cc1cc(=O)oc2c(CN3CCN(C)CC3)c(O)c(Cl)cc12,13µM*,-22,-4,-3%
CN(C)c1ccc2nc3ccc(=[N+](C)C)cc-3sc2c1,32%,7,-3,11µM*
CC[C@@H](Nc1ncnc2nc[nH]c12)C(=O)O,-5%,/,/,/
CCc1nnc(NC(=O)CSc2nc(C3CCCCC3)nc3ccccc23)s1,7.9µM*,/,/,0%
Cc1ncoc1C(=O)Nc1ccc(Oc2ccccc2)cc1,0%[38.3 µM],-23,84*,1%
C[C@@H](N=C(N)N)C(=O)O,-7%,/,/,/
Cc1ccc(-n2nc(C(=O)N3CCOCC3)cc2-c2ccc(Cl)cc2)cc1,2%,1,89*,-4%
COc1cc(C#Cc2c(-c3cncn3C)n(C)c3ccc(-c4ccc(OC)nc4)cc23)cc(OC)c1,/,-7,0,32µM*
SMILES,IMPase Li cell,TRPV1 potentiator,TRPV1 agonist,AT treatment
Cc1nn2c(N)c(C#N)cnc2c1-c1ccc(Cl)cc1,11µM*,-5,-1,-6%
COc1cc(NCCC(=O)O)c2ncccc2c1,-1%,/,/,/
COc1c(-c2coc3cc4c(cc3c2=O)CC(O)C(C)(C)O4)ccc2c1C=CC(C)(C)O2 (centres undefined),17%,/,/,/
Cn1c(=N)n(CC(=O)c2ccccc2)c2ccccc21,/,0,3,5%
CCOC(=O)[C@H]1[C@H]2COc3ccccc3[C@@H]2N2C(=O)c3cc(OC)ccc3NC(=O)[C@@]12C,/,3,?,13%
Cc1cc(=O)oc2cc(O[C@@H]3O[C@H](C(=O)O)[C@@H](O)[C@H](O)[C@H]3O)ccc12,7%,/,/,/
COc1ccc(CNC(=O)CN2C(=O)CSc3ccc(S(=O)(=O)N4CCOCC4)cc32)c(OC)c1,/,-2,3,7.1µM*
Cc1ccc(C(=O)Nc2sc3c(c2C(=O)O)CCCCC3)o1,?,1,3,10µM*
O=Cc1sc(N2CCOCC2)nc1-c1ccccc1,14µM*,-19,11,-12%
CCc1ccc(-c2nc(NC(=O)c3ccc(OCC(=O)Nc4ccc(F)cc4)c(OC)c3)sc2C)cc1,7.9µM*,9,-4,2%
CCN1CCN(CC(=O)Nc2ccc(C(C)=O)cc2)CC1,/,16,-5,4.5µM*
O=C(O)CCC(=O)NN1C(=O)c2ccccc2NC1c1ccco1 (centres undefined),/,-3,2,0.79µM*
COc1cc(C2C(C(=O)c3cc4ccccc4o3)=C(O)C(=O)N2c2cc(C)on2)cc(OC)c1OC (centres undefined),/,6,6,4%
Fc1ccc(-n2c(-c3ccc4ccccc4n3)n[nH]c2=S)cc1,3%,-4,1,4%
Cn1c(Sc2nc3ccccc3n2C)nc2ccccc21,3%[38.3 µM],/,/,20µM*
Cn1c(=O)c(-c2cc(F)cc(F)c2)nc2cnc(Oc3cccc(Cl)c3)nc21,-1%,/,/,/
Cc1ccc(-c2cc(C(=O)N3CCCC3)c3ccccc3n2)s1,/,1,6,20µM*
NNC(=O)c1ccc[n+](CCc2ccccc2)c1,6%,/,/,/
O=C(Cn1cc(C(F)(F)F)cc(Cl)c1=O)Nc1cccc(Cl)c1,10µM*,2,-5,0%
COc1ccc2c(c1)c(CCN1C(=O)c3ccccc3C1=O)cn2C(=O)c1ccco1,8.9µM*,-8,15,-8%
Cc1ccccc1NC(=O)CSc1nc(N)c(C#N)c(-c2cccs2)c1C#N,5µM*,-17,0,3%
CC(C)c1ccc(OCC(=O)Nc2ccncc2)cc1,/,-14,95*,-6%
CC1Cc2ccccc2N1Cc1nc2cc(C(F)(F)F)ccc2c(=O)[nH]1 (centres undefined),-6%[38.3 µM],-9,1,1%
CC(=O)Nc1sc(/C(C#N)=C/c2ccc(Cl)c(Cl)c2)nc1-c1ccc(C)cc1,13µM*,7,-6,16µM*
CC(C)CNC(=O)O,-7%,/,/,/
SMILES,IMPase Li cell,TRPV1 potentiator,TRPV1 agonist,AT treatment
Cc1ccc(NC(=O)c2cc(S(=O)(=O)N3CCOCC3)cs2)cc1,/,-9,81*,4%
C(=N\Nc1ccccn1)/c1c[nH]c2ccccc12,/,13,0,5µM*
COCCCn1c(=O)c2sccc2n(Cc2cccc(C)c2)c1=O,/,0,6,1.6µM*
CC(N)CCCP(=O)(O)O (centres undefined),3%,/,/,/
Cc1cc(N2C(=O)C(O)=C(C(=O)c3cccs3)C2c2cccc(O)c2)no1 (centres undefined),-28%[38.3 µM],-2,0,-1%
COC(=O)C1=CN(C(C)C)C=C(C(=O)OC)C1c1cc(Br)c(OC)c(OC)c1,9%,3,-1,20µM*
CCCCN1C(=O)C(=O)NC[C@@H]1C(C)O (some centres undefined),/,3,-4,-18%

# Source: PubChem (National Center for Advancing Translational Sciences (NCATS))
